The whole screen tested about 48,000 compounds, of which about 13,000 (27%) showed an effect of 50% or more. Some of the results follow.
The compounds below were run on Wolbachia pipientis (assay: Anti-Wolbachia Cell-Based Screen). Conditions: 5 µM.
Assay type: functional
Set-up: scale not given: in the data most compounds retested in dose-response had high values

Compared with CCN(c1ccccc1)S(=O)(=O)c1cc(C(=O)O)cc2c1CCC2, O=C(O)c1ccc(N2CCC(Cc3ccccc3)CC2)nn1 is higher in “Percent Effect” value: 1.015% for the first, 3.318% for the second.

First: Cc1ccc(N2Cc3cnn(Cc4ccc(F)cc4)c3C2)nn1
Second: Cc1ccc(CN2CCN(Cc3ccc4nonc4c3)CC2=O)cc1
The “Percent Effect” value of the first is higher: 30.55% for the first, -11.42% for the second.

Going from Cc1nn(C)c(C)c1OCC(=O)N1CCC(O)(C(F)(F)F)CC1 to COCC(=O)N1CCC2(CC1)COc1ccccc1S(=O)(=O)N(C)C2, the “Percent Effect” value rises from -15.17% to 78.61%.

Going from CCOCCNC(=O)c1cc(COc2cncc(Cl)c2)on1 to CCCc1cc(C(=O)N2CCOC(c3nc(-c4cccs4)no3)C2)no1 (stereo not given), the “Percent Effect” value rises from -4.955% to 6.079%.

First: Cc1cc2occ(CC(=O)N3CCC4(CCCN(C)C4=O)C3)c2cc1Cl (stereo not given)
Second: CCC(=O)N1CCC2(CC1)COc1ccccc1S(=O)(=O)N(C)C2
The “Percent Effect” value of the first is lower: -29.71% for the first, 3.45% for the second.

Compared with CCC(=O)NC1CCCN(C(=O)c2ccc(OCC3CC3)nc2)C1 (stereo not given), CCC(=O)NC1CCCN(c2cncc(OCc3ccccc3)n2)C1 (stereo not given) is higher in “Percent Effect” value: -1.285% for the first, 109.7% for the second.

Going from NC(=O)CC1CCCN(c2cncc(SCc3ccccc3)n2)C1 (stereo not given) to NC(=O)CC1CCCN(c2cncc(OCc3ccccc3)n2)C1 (stereo not given), the “Percent Effect” value falls from 107.6% to 95.75%.

Compared with Cc1ccccc1CSc1nc(N)cc(N2CCCC(O)C2)n1 (stereo not given), O=C(O)c1cn(CC2CCCN(c3cnc4ccccc4n3)C2)nn1 (stereo not given) is higher in “Percent Effect” value: -23.5% for the first, 0.3718% for the second.

First: NC(=O)N1CCCC(C(=O)NCc2noc(Cc3ccccc3)n2)C1 (stereo not given)
Second: NC(=O)CC1CCN(c2cncc(OCc3ccccc3)n2)CC1
The “Percent Effect” value of the first is lower: 9.14% for the first, 92.73% for the second.

Going from CC(C)Oc1ncc(C(=O)N2CCC(CC(N)=O)CC2)cc1Cl to COc1nc(N2CCC(CC(N)=O)CC2)ncc1Br, the “Percent Effect” value rises from -16.32% to 4.929%.

Going from CCCC(=O)NC1CCCN(c2cncc(Br)c2)C1 (stereo not given) to CC(C)COc1cncc(N2CCCC(CC(N)=O)C2)n1 (stereo not given), the “Percent Effect” value rises from 2.547% to 119.8%.

First: CNC(=O)CN(C)c1cncc(OCc2ccccc2)n1
Second: CNC(=O)CN(C)c1cncc(OCC(C)C)n1
The “Percent Effect” value of the first is lower: -7.002% for the first, -2.547% for the second.

Compared with O=C(Nc1cccnc1)C1CCCN(c2cc(-n3cccn3)ncn2)C1 (stereo not given), c1ccc2nc(N3CCCC(Cn4cncn4)C3)cnc2c1 (stereo not given) is higher in “Percent Effect” value: -6.997% for the first, 3.637% for the second.

Compared with c1ccc(COC2CCN(c3cncc(-n4cccn4)n3)CC2)cc1, COCC1CCCN(c2cncc(OCc3ccccc3)n2)C1 (stereo not given) is higher in “Percent Effect” value: 1.342% for the first, 88.62% for the second.

Compared with c1cncc(COCC2CN(Cc3ccco3)Cc3ccnn3C2)c1 (stereo not given), CN(C)CCn1nc(C2CCN(Cc3ccccc3)C2)c2cccnc21 (stereo not given) is higher in “Percent Effect” value: -0.3306% for the first, 91.7% for the second.

First: COc1ccc(Cl)cc1CS(=O)(=O)Cc1nc(C2CC2)no1
Second: COc1ncccc1C(=O)N1CC(c2nc(-c3cccs3)no2)C1
The “Percent Effect” value of the first is higher: 17.46% for the first, 5.63% for the second.

Compared with Cc1cnc2c(c1)N(C(=O)c1ccc(=O)n(C)c1)CCO2, Cc1cc(C)c(C(=O)N2CCOC(c3cccs3)C2)c(=O)[nH]1 (stereo not given) is lower in “Percent Effect” value: 10.48% for the first, -5.418% for the second.

Going from O=C(c1c(F)cccc1Br)N1CCCOCC1 to COc1c(C(=O)N2CCOC(c3cccs3)C2)c(C)nn1C (stereo not given), the “Percent Effect” value falls from -0.116% to -3.946%.

Compared with CCCn1cc(C(=O)N2CCOC(c3nc(-c4cccs4)no3)C2)cn1 (stereo not given), CCn1cc(C(=O)N2CCOC(c3nc(-c4cccs4)no3)C2)cn1 (stereo not given) is higher in “Percent Effect” value: 93.77% for the first, 116.8% for the second.

First: CCn1ccc(C(=O)N2CCOC(c3nc(-c4cccs4)no3)C2)n1 (stereo not given)
Second: CCCn1ccc(C(=O)N2CCOC(c3nc(-c4cccs4)no3)C2)n1 (stereo not given)
The “Percent Effect” value of the first is higher: 106.6% for the first, 4.055% for the second.

Compared with O=C(O)C(=O)O.c1csc(-c2noc(C3CN(Cc4ccc5c(c4)CCO5)C3)n2)c1, CCn1c(CN(C)C)nnc1C1CCN(Cc2ccccc2)CC1 is lower in “Percent Effect” value: 26.44% for the first, 3.823% for the second.

Going from CN(C)CCN1CC2(CCCN(c3ccc(Cl)cn3)C2)CCC1=O (stereo not given) to CCc1ccc(CN2CCC3(CCCN(C(=O)N(C)C)C3)C2)o1 (stereo not given), the “Percent Effect” value rises from -8.264% to 2.362%.

Going from CCN(Cc1ccoc1)c1ncc(S(N)(=O)=O)s1 to CCS(=O)(=O)N1CCC(c2nn(CCN(C)C)c3ncccc23)C1 (stereo not given), the “Percent Effect” value rises from -17.75% to 95.82%.

Going from CC(NCCCC#N)c1ccc(-c2ccncc2)cc1 (stereo not given) to CS(=O)(=O)NCC(=O)NCc1cccnc1-n1cnc2ccccc21, the “Percent Effect” value rises from -12.76% to 9.043%.

Going from CCN1CC2(CCNCC2)COc2ccccc2S1(=O)=O.O=C(O)C(F)(F)F to CCN1CC2(CCN(C(=O)N(C)C)CC2)COc2ccccc2S1(=O)=O, the “Percent Effect” value rises from 12.77% to 88.03%.

First: CN(C)CC(=O)N1CCC2(CC1)COc1ccccc1S(=O)(=O)N(C)C2
Second: COCCN1CCC2(CC1)COc1ccccc1S(=O)(=O)N(C)C2
The “Percent Effect” value of the first is lower: 75.94% for the first, 110% for the second.

Going from CN1CC2(CCN(CCOCCO)CC2)CC(c2ccccc2)C1=O (stereo not given) to CN1[C@@H](c2ccccc2)[C@@H](C(=O)NCC2CCOCC2)C[C@@]1(C)C(=O)O, the “Percent Effect” value rises from -8.792% to -0.5583%.

Compared with COCc1ccccc1C(=O)NCC(c1c(F)cccc1F)N(C)C (stereo not given), COc1cccc(-c2n[nH]c3c2CN(C(=O)c2cccc(=O)[nH]2)CC3)c1 is lower in “Percent Effect” value: -0.8203% for the first, -3.168% for the second.

Compared with O=c1nc(SCc2cccnc2)c2c(n1CCO)CCC2, CN(C)S(=O)(=O)N1CCCC(c2nccn2Cc2cccnc2)C1 (stereo not given) is lower in “Percent Effect” value: -0.5534% for the first, -1.241% for the second.

First: O=S(=O)(c1cc2ccccc2o1)N1CCCC1
Second: CCS(=O)(=O)N1CCC(c2nccn2Cc2ccccn2)CC1
The “Percent Effect” value of the first is lower: -2.177% for the first, -0.918% for the second.

Compared with CC(=O)N1CC(c2ncn(C(C)C)n2)c2cc(C(=O)NC3CC3)ccc21 (stereo not given), CN(C)CCn1nc(C2CCN(S(=O)(=O)N(C)C)C2)c2cccnc21 (stereo not given) is higher in “Percent Effect” value: -21.86% for the first, 111.8% for the second.

First: CCn1c(C2CCCN(S(=O)(=O)C3CC3)C2)nn(CCN(C)C)c1=O (stereo not given)
Second: NCCn1nc(C2CCN(Cc3ccc(Cl)c(Cl)c3)C2)c2nccnc21 (stereo not given)
The “Percent Effect” value of the first is lower: 1.006% for the first, 1.426% for the second.

O=C(NC1(c2nnn(CCO)n2)CCCC1)c1ccccc1 was tested, and the “Percent Effect” value was -5.354%.

Source: ChEMBL document CHEMBL3988442, “University of Dundee, Small-Polar-MMV Screening Library” (2021)
